GAA850 FXN act – FXN promoter activators, primary screen, cell-based, luciferase luminescence, HEK293 lucGAA850; HEK293 lucGAA850 FXN promoter luciferase reporter, 24 h; percent of 10 µM SAHA response; activation, % at 6 µM; 360,000 compounds, 0.56% hits;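 active means activation above the average of all compounds screened plus 3 SD, cutoff fixed separately per campaign, cut at about 7.5% in these data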
HIV Env fusion – inhibitors of HIV-1 Env-driven cell-cell fusion, primary screen, HeLa-JRFL effector, CEM21 target cells, luciferase | inhibition, % at 12.3 µM | 360,000 compounds, 1.1% hits | AID 651610, 2012;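 active means mean replicate inhibition score of at least 50 and every replicate individually at or above 50; inconclusive means only one of the two criteria met; inactive means mean below 50 and not all replicates reaching 50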
CFTR F508del cor – F508del CFTR correction, initial screen, CFBE line, single point | CFBE cells, YFP halide quenching; stimulated with forskolin plus potentiator P3; % fluorescence drop versus neutral controls | activity (quench increase), % at 7.58 µM | 350,000 compounds, 0.36% hits;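 active means mean added fluorescence quench of at least 8% versus neutral control, with both replicates also reaching 8%; inconclusive means only one of the mean or replicate conditions met; inactive means mean below 8% and not both replicates reaching 8%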;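 further: cells transiently co-express mutant CFTR-F508del with the halide-sensitive YFP; corrector assay measuring rescue of mutant channel to the surface after 24 h compound exposure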
EWS-Fli block – EWS/Fli-driven NR0B1 reporter inhibitors, primary screen, A673 cells, NR0B1 luciferase, luminescence, MLPCN library; viability-normalised; inhibition, % at 12.6 µM; 350,000 compounds, 0.67% hits;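 active means mean inhibition of at least 50% after viability correction, with every replicate also passing that limit; inconclusive means mean reaches 50% but only one of two replicates passes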;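 further: firefly luciferase signal divided by Alamar Blue viability fluorescence both relative to DMSO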
PAX8 reporter – inhibitors of PAX8-driven TPO luciferase reporter, primary screen, RMG-I cells, single concentration; 360,000 compounds, 1.2% hits; SteadyGlo, 24 h; AID 652154, 2013; inhibition, % at 12.6 µM;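 active means mean replicate inhibition at least 60% with every replicate also reaching 60%; inconclusive means only one of the two criteria is met; inactive means mean below 60% and not all replicates reaching 60%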;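 further: luciferase light reporting Pax8 driven TPO promoter activity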
Of the large screens only hits and unclear results are named; the others gave an inactive call; ! = repeats disagree; [ ] = remark or other dose. Only some compounds are listed: those with a hit (about 2.5% of all), similar ones and a draw of the others.

C[C@H](CO)N1C[C@H](C)[C@@H](CN(C)C(=O)Nc2cc(F)ccc2F)Oc2cc(/C=C/c3ccccc3)ccc2S1(=O)=O	PAX8 reporter 66.4 (no result: GAA850 FXN act)
NC(c1csc(NC(=O)Nc2ccc(OC(F)(F)F)cc2)n1)C1CCCCC1 (stereo not drawn)	EWS-Fli block 54.9
CC(C)NC(=O)N(C)C[C@H]1Oc2c(cccc2N(C)C)C(=O)N([C@@H](C)CO)C[C@H]1C	none (no result: GAA850 FXN act)
COC(=O)C1CCC(=O)N1C(c1ccc(OC)cc1)c1cc(OC)c(OC)c(OC)c1 (stereo not drawn)	PAX8 reporter 75
Cn1c(=O)c2c(nc(Br)n2Cc2ccc3ccccc3c2)n(C)c1=O	HIV Env fusion 58 (no result: CFTR F508del cor, EWS-Fli block, PAX8 reporter)
CC1(C)Cc2ccccc2-c2nnc(SCC(=O)N3CCN(c4ccccc4)CC3)n21	HIV Env fusion 83.2 (no result: CFTR F508del cor, EWS-Fli block, PAX8 reporter)
Cn1c(=O)oc2cc(S(=O)(=O)N3CCCc4ccccc43)ccc21	EWS-Fli block 58.5
CCN(CC)CCC(=O)N1C/C(=C/c2ccccc2)C(=O)/C(=C\c2ccccc2)C1	EWS-Fli block 82 (no result: HIV Env fusion)
N#C[C@H]1[C@H](c2ccc(-c3cccnc3)cc2)[C@@H](CO)N1C(=O)C1CCC1	none (no result: GAA850 FXN act)
CC(C)C#Cc1ccc2c(c1)O[C@@H](CN(C)C(=O)C1CCCCC1)[C@H](C)CN([C@H](C)CO)S2(=O)=O	HIV Env fusion 58[16.7 µM] (no result: GAA850 FXN act, PAX8 reporter)
CN(C)CC(=O)N1CC2(C1)[C@@H](c1ccccc1)[C@@H](CO)N2C(=O)C1CCC1	none (no result: GAA850 FXN act)
C=CCn1c(COc2cccc(C)c2C)nnc1SCC(=O)N1CCN(c2ccccc2)CC1	HIV Env fusion 63.7 (no result: CFTR F508del cor)
COc1cccc(NC(=O)C2CCN(S(=O)(=O)c3ccc4c(c3)CC(C)N4C(C)=O)CC2)c1 (stereo not drawn)	none (no result: EWS-Fli block)
COc1ccc(NC(=O)Nc2ccc(N3CCOCC3)c3nonc23)c(OC)c1	none
CCN(Cc1ccccc1)C(c1cccs1)c1nnnn1C1CCCCC1 (stereo not drawn)	HIV Env fusion 96 (no result: CFTR F508del cor, EWS-Fli block, PAX8 reporter)
COc1cc(C=CC(=O)c2ccccc2)cc(OC)c1OC	none (no result: GAA850 FXN act)
CCC(=O)Nc1ccc2c(c1)C(=O)N(C)C[C@@H](OC)[C@@H](C)CN(CCC(F)(F)F)[C@@H](C)CO2	none (no result: GAA850 FXN act)
CCN(CC(O)Cn1c2ccccc2c2ccccc21)S(=O)(=O)c1ccc(F)cc1 (stereo not drawn)	none (no result: CFTR F508del cor, EWS-Fli block, PAX8 reporter)
N#C[C@H]1[C@H](c2ccc(C#CC3CCCCC3)cc2)[C@@H](CO)N1C(=O)Cc1ccccn1	none (no result: GAA850 FXN act)
CCOc1ccc(NC(=O)Nc2ccc3nsnc3c2)cc1	none
Cc1ccc(S(=O)(=O)Nc2ccc3c(c2)C(=O)N([C@H](C)CO)C[C@@H](C)[C@@H](CN(C)Cc2ccc(Cl)c(Cl)c2)OCCCC[C@H](C)O3)cc1	none (no result: GAA850 FXN act, HIV Env fusion)
Cc1noc(C)c1S(=O)(=O)Nc1ccc2c(c1)C(=O)N([C@H](C)CO)C[C@H](C)[C@@H](CN(C)Cc1ccccc1)O2	none (no result: GAA850 FXN act)
CC(=O)Nc1ccc(S(=O)(=O)Nc2cccc(-c3csc(C)n3)c2)cc1	none
O=C(CCS(=O)(=O)c1ccc(Cl)cc1)Nc1nc(-c2cccnc2)cs1	none
C[C@@H]1CN([C@@H](C)CO)C(=O)c2cccc(NC(=O)c3ccc(-c4nccs4)cc3)c2O[C@H]1CN(C)CC1CC1	HIV Env fusion 57.3[16.7 µM] (no result: GAA850 FXN act, PAX8 reporter)
COc1ccc(NC(=O)Nc2ccc3c(c2)C(=O)N([C@H](C)CO)C[C@H](C)[C@@H](CN(C)C(=O)Nc2cccc4ccccc24)OCCCC[C@@H](C)O3)cc1	none (no result: GAA850 FXN act)
O=C(C1CCOCC1)N1[C@H](CO)[C@@H](c2ccccc2)C12CN(CCC(F)(F)F)C2	none (no result: GAA850 FXN act, HIV Env fusion, PAX8 reporter)
N#C[C@H]1[C@@H](c2ccc(C3=CCCC3)cc2)[C@H](CO)N1C(=O)Cc1ccncc1	none (no result: GAA850 FXN act)
O=C(NCC1CCCCC1)[C@@H]1[C@@H](CO)[C@@H]2Cn3c(ccc(-c4cccnc4)c3=O)[C@H]1N2	none (no result: GAA850 FXN act, HIV Env fusion, PAX8 reporter)
CCC1(C)Cc2ccccc2-c2nc[nH]c(=O)c21 (stereo not drawn)	CFTR F508del cor 8.6
O=C(N/N=C/c1ccc(-n2ccnc2)cc1)c1cccs1	HIV Env fusion 75
CCCN1C[C@H](C)[C@H](OC)CN(C)C(=O)c2cc(NC(=O)COC)ccc2OC[C@@H]1C	none (no result: GAA850 FXN act)
O=C(C1CCOCC1)N1C[C@@H]2[C@H](c3ccccc31)[C@H](CO)N2C(=O)c1ccccc1	none (no result: GAA850 FXN act, HIV Env fusion)
C[C@@H]1CN([C@@H](C)CO)C(=O)Cc2cc(NC(=O)Nc3ccc(C(F)(F)F)cc3)ccc2O[C@H]1CN(C)Cc1ccc(C(F)(F)F)cc1	HIV Env fusion 56.5[16.7 µM], PAX8 reporter 64.4 (no result: GAA850 FXN act)
O=C(C[C@@H]1CC[C@H](NC(=O)C2CC2)[C@@H](CO)O1)Nc1nccs1	none (no result: GAA850 FXN act)
CN(C)c1ccc(/C=C2\SC(N3CCCCC3)=NC2=O)cc1	EWS-Fli block 51
C[C@@]12C(=O)N(Cc3ccccc3)CC(=O)N1[C@H]1c3cc(Cl)ccc3OC[C@@H]1[C@@H]2c1ccccc1	HIV Env fusion 61
COc1ccccc1C#Cc1ccc([C@H]2[C@H](C#N)N(C(=O)C3CC3)[C@H]2CO)cc1	PAX8 reporter 91 (no result: GAA850 FXN act, HIV Env fusion)
Cc1cc2cc(CN(Cc3ccco3)S(=O)(=O)c3c(C)ccc4nsnc34)c(=O)[nH]c2cc1C	HIV Env fusion 77 (no result: CFTR F508del cor, EWS-Fli block, PAX8 reporter)
COc1ccc(CN(C)C[C@@H]2OCCCC[C@H](C)Oc3ccc(NC(=O)Nc4ccc(C(F)(F)F)cc4)cc3C(=O)N([C@H](C)CO)C[C@H]2C)cc1	HIV Env fusion inconclusive, EWS-Fli block 71, PAX8 reporter 104 (no result: GAA850 FXN act)
CCCC(=O)Nc1ccc2c(c1)C(=O)N(C)C[C@@H](OC)[C@@H](C)CN(CC1CCOCC1)[C@H](C)CO2	none (no result: GAA850 FXN act, HIV Env fusion, PAX8 reporter)
COCCn1c(=S)[nH]c2cc(C(=O)N3CCN(Cc4ccc5c(c4)OCO5)CC3)ccc2c1=O	HIV Env fusion 86 (no result: CFTR F508del cor, EWS-Fli block)
C/C=C/c1ccc([C@H]2[C@@H](CO)N(C(=O)CC)[C@@H]2CNC(=O)c2ccncc2)cc1	none (no result: GAA850 FXN act, HIV Env fusion)
COc1cccc(S(=O)(=O)N(C)C[C@H]2Oc3cc(C4=CCCC4)ccc3S(=O)(=O)N([C@H](C)CO)C[C@@H]2C)c1	HIV Env fusion 63[16.7 µM] (no result: GAA850 FXN act)
COCC#Cc1cnc2c(c1)C(=O)N([C@@H](C)CO)C[C@@H](C)[C@@H](CN(C)C(=O)c1ccc3c(c1)OCO3)O2	none (no result: GAA850 FXN act, PAX8 reporter)
NCC(=O)NNC(=O)OCC1c2ccccc2-c2ccccc21	CFTR F508del cor 8.6
COC(=O)c1cc(OC)c(OC)cc1NC(=S)Nc1cc(Cl)ccc1OC	PAX8 reporter 77.9 (no result: HIV Env fusion)
C[C@@H]1CCCCO[C@H](CN(C)Cc2ccc(Cl)c(Cl)c2)[C@@H](C)CN([C@@H](C)CO)C(=O)c2cc(NC(=O)c3ccccc3)ccc2O1	PAX8 reporter 82 (no result: GAA850 FXN act)
O=C1[C@H]2[C@@H](c3ccc(F)cc3)N3C(=O)N(c4cccc(Br)c4)C(=O)[C@@]3(Cc3ccccc3)[C@H]2C(=O)N1C1CCCCC1	HIV Env fusion 107.4
C[C@H]1CN([C@@H](C)CO)C(=O)Cc2cc(NC(=O)Nc3ccc(F)cc3)ccc2O[C@@H]1CN(C)Cc1ccccc1	none (no result: GAA850 FXN act)
C=C1C(=O)C23C(O)C1CCC2C12CCCC(C)(COC(C)=O)C1C(O)C3(O)OC2 (stereo not drawn)	EWS-Fli block 57.4, PAX8 reporter 123.2

High-throughput results (PubChem)
